Compound activity: PubChem, several laboratories
M18AAP inhibitor: PfM18AAP enzyme inhibition; recombinant PfM18AAP, H-Glu-NHMec fluorogenic cleavage; inhibition, % at 7.35 µM; 1.2% of 290,000 active;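 active means inhibition above the campaign mean inhibition over all tested compounds plus 3 SD, cut at about 28% in these data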;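 further: 0% = plate median of test compound wells and 100% = 2 mM ZnCl2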
Kir21 block: blocks the mouse Kir2.1 inward-rectifier potassium channel. P35561. HEK293-Kir2.1, FluxOR thallium flux fluorescence; hits give low values. B-score at 10 µM. 0.85% of 310,000 active;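 active means fluorescence ratio B-score at or below minus 3 SD of library scores, with starting-brightness B-score within 2 SD, cut at about -4.2 in these data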;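 further: channel flux triggered by added potassium and thallium sulfate stimulus; B-score of peak minus minimum fluorescence over baseline after thallium stimulus; more negative B-score means stronger Kir2.1 block with less thallium influx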
Rce1 inhib: blocks yeast Ras-converting enzyme; 0.27% of 290,000 active; calls only; yeast membranes, quenched prenylated peptide cleavage fluorescence;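 active means fall in fluorescence gain of 50% or more versus controls, with final raw signal at or below 3038400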;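 further: plate controls were neutral control wells for no effect and wells lacking membranes for full effect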
Target sequence (Q03530 whole entry, looked up): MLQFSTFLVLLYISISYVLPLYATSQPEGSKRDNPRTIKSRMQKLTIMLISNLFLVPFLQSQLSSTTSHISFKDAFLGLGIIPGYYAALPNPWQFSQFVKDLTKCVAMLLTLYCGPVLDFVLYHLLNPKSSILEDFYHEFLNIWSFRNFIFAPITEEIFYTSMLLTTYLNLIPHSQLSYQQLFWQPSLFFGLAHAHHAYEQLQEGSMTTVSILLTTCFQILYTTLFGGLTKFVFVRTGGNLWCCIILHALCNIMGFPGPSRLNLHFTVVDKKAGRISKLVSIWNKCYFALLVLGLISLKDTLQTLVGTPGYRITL
DNA FID counter: fluorescent intercalator displacement, NS3 helicase counter-screen. DNA fluorescent intercalator displacement, fluorescence. inhibition, % at 7.9 µM. 0.17% of 290,000 active; in the data active means inhibition above about 37%;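 further: 0% = vehicle and 100% = reference compound; higher means more ethidium bromide displaced from hairpin DNA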
Numbers without * were called inactive; i = inactive; . = no result given; + = active, no number. An excerpt weighted towards active compounds, which were near 2.3% of everything screened.

SMILES | M18AAP inhibitor | Kir21 block | Rce1 inhib | DNA FID counter
CC(=O)Nc1ccc(NC(=O)CSc2nnc(-c3ccco3)o2)cc1 | 3.5 | 0.07 | i | -5.9
Cc1ccc(CNc2nc3ccccc3n2C)cc1 | 0.6 | -6.39* | . | 1.4
c1ccc(SCCOCCN2CCc3ccccc3C2)cc1 | -5.8 | -5.4* | i | 9.2
COc1ccc(S(=O)(=O)N2CCN=C2SCc2cccnc2)cc1 | 1.4 | -0.9 | . | -18.9
CC1(C)Nc2ccc(O)cc2-c2c1ssc2=S | 15.2 | -11.6* | i | 4.3
CCOc1c(Br)cc(CNC2CCCCCCC2)cc1OC | 3.4 | -4.34* | i | 32.7
O=C(NCC1(c2ccccc2)CCCC1)c1ccccc1Br | -13.2 | -5.3* | i | -17.3
CN1c2ccccc2C(C)(C)C12C=Cc1cc(O)ccc1O2 (configuration not stated) | 29.8* | -2.99 | i | -0.1
C=CCN(C(=O)c1ccc2snnc2c1)c1ccccc1 | -6.5 | -3.05 | i | -12.6
N#CC(C#N)=C1NC(N)=C(C#N)C(c2ccccc2)=C1C#N | 6.4 | -1.56 | + | -2.2
Cc1cc(-c2n[nH]c(=S)n2Cc2ccccc2)cs1 | 26.8 | -0.52 | i | -12.2
O=C(Nc1cccc(-c2cn3ccccc3n2)c1)C1CC1 | 0.8 | -0.5 | + | -3.4
CCN(CC)CCNC(=O)c1cc2c(=O)n(C)c3ccccc3c2s1 | 4.2 | -1.18 | + | 9.4
CN1C(=O)/C(=C/c2ccc(C(=O)Nc3ccc(O)cc3C(=O)O)cc2)SC1=S | 5.2 | -0.2 | i | 38.9*
Cc1nc(N2CCCCC2C)c2c(C)c(C(=O)Nc3ccccc3C(F)(F)F)sc2n1 (configuration not stated) | 7.0 | -0.97 | + | -19.6
CC(C)c1cccc(OCC(=O)Nc2ccc(S(=O)(=O)Nc3ccccn3)cc2)c1 | -14.3 | 0 | + | -41.6
CCN(CCO)Cc1csc2ccc(C(C)(C)C)cc12 | -4.0 | -6.96* | i | 19.7
CCCCNC(=O)Nc1ncn[nH]1 | 29.0* | 1.45 | i | -3.0
CCn1c(=O)n(CC)c2cc(N3CCCC3)c(NC(=O)c3ccc(C)c([N+](=O)[O-])c3)cc21 | 29.2* | 0.43 | i | -22.8
CC(O)CNCCNCc1c(OCc2ccccc2)ccc2ccccc12 (configuration not stated) | 0.0 | -4.08 | i | 35.7
Cc1ccc2c(C)c(C(=O)N(Cc3ccc(F)cc3)C3CCS(=O)(=O)C3)oc2c1 (configuration not stated) | 10.9 | 0 | + | -19.9
Cc1sc(/N=C/c2ccccc2O)c(C#N)c1C | 36.5* | 1.48 | i | 1.1
CCN(CCO)Cc1csc2cc(C)ccc12 | -0.8 | 0.83 | i | 3.4
CCCCCOc1ccc(Br)cc1CSC(=N)N | 1.9 | -12.1* | i | 29.0
C=CCc1cccc(/C=N/NC(=O)C[n+]2ccccc2)c1O | 29.0* | -0.12 | i | 1.5
SMILES | M18AAP inhibitor | Kir21 block | Rce1 inhib | DNA FID counter
CCN(Cc1ccccc1)S(=O)(=O)c1ccc(C(=O)N(CCCN(C)C)c2nc3c(C)c(C)ccc3s2)cc1 | . | -4.47* | + | .
COc1ccccc1CN1CCC(CNS(=O)(=O)c2cc(-c3onc(C)c3C)ccc2OC)CC1 | 5.1 | -1.91 | i | 44.5*
COc1ccc(S(=O)(=O)N2CCCC2CNC(=O)C(=O)NCc2ccccn2)cc1 (configuration not stated) | . | 1.25 | i | .
CCCN(CC(=O)Nc1cc(Cl)ccc1Cl)C(=O)CN1C(=O)C2CCCCC2C1=O (configuration not stated) | -9.3 | 0.07 | . | -31.3
CCOC(=O)N1CCN(C(=O)C2COc3ccccc3O2)CC1 (configuration not stated) | -8.7 | 0.56 | i | -11.0
O=S(=O)(Nc1ccc(-c2nc3ccccc3o2)cc1)c1ccccc1 | -5.9 | 1.02 | i | -3.6
C/C(CC(=O)NCc1ccco1)=N\NC(=O)c1ccc(Cl)cc1Cl | -6.6 | -0.51 | i | -6.5
COc1ccc(C)cc1S(=O)(=O)NCc1cccs1 | 0.6 | -1.17 | i | -1.4
O=C(O)CNc1ccccc1C(=O)O | -0.2 | 0.55 | + | 0.1
O=C(CN1C(=O)c2ccc([N+](=O)[O-])cc2C1=O)Nc1cc(S(=O)(=O)N2CCOCC2)ccc1Cl | . | 0.08 | . | .
C=CCOc1ccccc1CN(C(=O)CCl)c1ccc2c(c1)OCO2 | 12.6 | -4.2* | i | -19.6
COc1ccc(Cl)cc1-c1n[nH]c(=S)n1Cc1ccccc1 | 16.1 | -4.34* | i | -26.9
Cc1ccc(S(=O)(=O)NCc2cccnc2)cc1C(=O)NC1CCCCC1 | . | 1.94 | i | .
Cc1cc(NC(=O)Nc2ccc(F)c(Cl)c2)no1 | 4.9 | 0.01 | i | 0.0
CCCCCCCNC(=O)C1(CC2CC(c3ccc(Cl)cc3)=NO2)CCN(C(=O)C2(C)CC2)CC1 (configuration not stated) | -6.7 | -0.09 | i | -40.7
CCc1cc2cc(C)ccc2nc1SCC(=O)N1CCN(C(=O)c2ccco2)CC1 | 2.7 | . | . | -32.7
COc1ccc(C(CNS(=O)(=O)c2ccc(C)cc2)N2CCN(C)CC2)cc1 (configuration not stated) | . | -0.44 | i | .
COc1ccc(C)cc1NS(=O)(=O)c1ccc2c(c1)N(C)CCO2 | -12.3 | -5.62* | i | -23.9
Cc1ccc(C)c(S(=O)(=O)Nc2ccc(C(=O)NCCCN3CCOCC3)cc2)c1 | . | -2.55 | i | .
CCCOc1ccc2c(c1)C(=NN=C(N)N)c1cc(OCCC)ccc1-2 | 9.6 | 1.37 | i | 18.3
O=C(NC(=S)Nc1ccc2[nH]c(=O)[nH]c2c1)c1ccccc1[N+](=O)[O-] | 17.4 | -1.67 | i | 1.0
Cc1ccc(NC(=O)C2CCCN2C(=O)c2cccs2)c(C)c1 (configuration not stated) | -5.9 | 0.72 | i | -4.7
Cc1ccc(C(C)C)c(OCC(O)CN2CCc3ccccc3C2)c1 (configuration not stated) | -5.2 | -9.13* | i | 23.8
CC(CCN1C(Nc2ccccc2)=NC[C@@H]1Cc1ccccc1)c1ccccc1 (some centres not stated) | -0.5 | -7.25* | i | 5.3
CCOc1cccc2sc(NC(=O)CC)nc12 | 6.3 | 1 | i | 1.7
SMILES | M18AAP inhibitor | Kir21 block | Rce1 inhib | DNA FID counter
CC(=O)Nc1ccc(S(=O)(=O)Nc2cccc(-c3nc4ccccc4o3)c2)cc1 | 3.3 | 0.65 | + | -11.3
O=C(Cn1c(CO)nc2ccccc21)Nc1ccccc1Cl | 2.6 | -9.39* | i | -4.8
c1ccc(-c2csc3ncnc(N4CCOCC4)c23)cc1 | -1.5 | -0.48 | i | -17.8
Cc1ccc(C(=O)OCN2C(=O)c3ccccc3C2=O)o1 | . | 0.83 | i | .
COc1cc(/C=C2\C(=N)N3N=CSC3=NC2=O)ccc1OS(=O)(=O)c1ccccc1[N+](=O)[O-] | 29.1* | -0.21 | i | -10.4
Cc1ccc(OCCCCNC2CCCC(C)C2C)c(C)c1 (configuration not stated) | -3.0 | -7.41* | i | 31.5
O=C(CS(=O)(=O)c1ccccc1)c1cc2ccccc2oc1=O | 19.8 | 0.03 | i | -19.4
CCOc1ncccc1C(=O)Nc1ccc2nc(C)sc2c1 | 5.2 | 0.38 | i | -39.7
CC(C)n1c(CN(C)Cc2ccccc2)nc2c1c(=O)n(C)c(=O)n2C | -3.3 | -1.2 | i | -25.5
O=C(CSc1nc(=O)n(CCCN2CCOCC2)c2c1CCCC2)Nc1cccc(Cl)c1 | . | 0 | i | .
COC(=O)Cn1c2ccc(Cl)cc2c2nc(C)sc21 | 2.1 | -0.44 | i | -3.5
